From PubChem BioAssay
Activity calls are given as the source filed them. Unless noted, no rule for the calls is given here.

How the values were obtained:
[1] = A549 cell viability effects, profiling panel, calcein-AM fluorescence, 48 h, basal (AID 1162); conditions: higher = more signal; also: test concentration not given here
[2] = adipocyte viability effects, profiling panel, cell-based, 3T3-L1 adipocytes, calcein-AM fluorescence, 48 h, basal (AID 1163); conditions: 3T3-L1 adipocytes viability, higher = more signal; also: test concentration not given here
[3] = HepG2 cell viability effects, profiling panel, calcein-AM fluorescence, 48 h, basal (AID 1164); conditions: higher = more signal; also: test concentration not given here
[4] = MM1S cell viability effects, profiling panel, calcein-AM fluorescence, 48 h, basal (AID 1165); conditions: higher = more signal;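 also: viability of MM1S multiple myeloma cells under basal unstimulated conditions; test concentration not given here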
[5] = basal RPMI8226 viability, no added stimulus, profiling panel, cell-based, calcein-AM fluorescence, 48 h, PK04 Diversity Set (AID 1166); conditions: RPMI8226 myeloma viability, higher = more signal;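 also: cells grown under basal conditions without added stimulus; test concentration not given here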
[6] = basal HepG2 mitochondrial membrane potential changes, profiling panel, cell-based, JC-1 fluorescence, 24 h, 100 nL compound (AID 1167); conditions: higher = more signal; also: test concentration not given here
[7] = basal 3T3-L1 adipocyte mitochondrial potential changes, profiling panel, cell-based, JC-1 fluorescence, 3T3-L1 adipocytes, 24 h, 100 nL compound (AID 1168); conditions: JC-1 mitochondrial fluorescence, higher = more signal, called active from +8 up or from −8 down; also: test concentration not given here
[8] = basal RPMI8226 mitochondrial membrane potential changes, profiling panel, cell-based, JC-1 fluorescence, 24 h, 100 nL compound (AID 1169); conditions: RPMI8226 myeloma, JC-1 mitochondrial potential fluorescence, higher = more signal; also: test concentration not given here
[9] = basal MM1S mitochondrial membrane potential changes, profiling panel, cell-based, JC-1 fluorescence, 24 h, 100 nL compound (AID 1170); conditions: higher = more signal; also: test concentration not given here
[10] = A549 lung cancer cell viability effects, profiling panel, resazurin fluorescence, 24 h, PK04 Diversity Set (AID 1171); conditions: higher = more signal, called active from +8 up or from −8 down; also: test concentration not given here
[11] = HepG2 liver cancer cell viability effects, profiling panel, resazurin fluorescence, 24 h, PK04 Diversity Set (AID 1172); conditions: higher = more signal; also: test concentration not given here
[12] = basal S. cerevisiae growth modulation, no modifier, primary screen, OD600, strain BY4716, 24 h, basal condition (AID 1173); conditions: OD600, 24 h, higher = more signal, called active from +8 up or from −8 down
[13] = MM1S myeloma cell viability, profiling panel, resazurin fluorescence, basal, 24 h, PK04 Diversity Set (AID 1174); conditions: higher = more signal, called active from +8 up or from −8 down;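 also: MM1S multiple myeloma cell line; test concentration not given here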
[14] = biological target: Dihydroorotate dehydrogenase (quinone), mitochondrial (Plasmodium falciparum (isolate 3D7)) (UniProt Q08210); test: PfDHODH enzyme inhibitors, primary screen, biochemical, C-terminal His tag, absorbance 600 nm (AID 1175); conditions: DCIP absorbance 600 nm, higher = more signal, called active from +8 up or from −8 down;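 also: recombinant parasite enzyme with a five histidine tag at its C terminus; test concentration not given here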
Dihydroorotate dehydrogenase (quinone), mitochondrial (Plasmodium falciparum (isolate 3D7)), sequence (Q08210 whole entry, looked up): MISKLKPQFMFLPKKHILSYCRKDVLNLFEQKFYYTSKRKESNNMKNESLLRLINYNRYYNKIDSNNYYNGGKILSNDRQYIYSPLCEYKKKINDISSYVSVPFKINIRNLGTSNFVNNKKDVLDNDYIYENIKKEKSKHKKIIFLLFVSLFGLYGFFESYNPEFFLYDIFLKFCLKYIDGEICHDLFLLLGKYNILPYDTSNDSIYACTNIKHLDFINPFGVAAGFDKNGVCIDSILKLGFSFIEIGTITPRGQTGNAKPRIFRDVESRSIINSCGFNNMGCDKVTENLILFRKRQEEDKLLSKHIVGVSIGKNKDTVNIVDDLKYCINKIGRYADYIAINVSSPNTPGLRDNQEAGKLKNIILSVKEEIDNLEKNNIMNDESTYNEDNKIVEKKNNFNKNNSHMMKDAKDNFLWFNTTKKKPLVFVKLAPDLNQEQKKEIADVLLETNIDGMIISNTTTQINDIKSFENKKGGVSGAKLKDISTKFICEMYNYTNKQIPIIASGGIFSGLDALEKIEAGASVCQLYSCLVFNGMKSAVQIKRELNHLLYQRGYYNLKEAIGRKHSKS

[15] = P. aeruginosa biofilm formation inhibitors, primary screen, strain PAO1, LB-PBS medium, absorbance 600 nm (AID 1176); also: test concentration not given here; conditions: P. aeruginosa PAO1 growth/biofilm, A600, 12 h; higher = more signal
[16] = S. cerevisiae RM11-1a growth modifiers, primary screen, strain RM11-1a, OD600, basal, 24 h (AID 1177); conditions: OD600, 24 h, higher = more signal, called active from +8 up or from −8 down;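 also: cultures grown under basal conditions with no added stressor; test concentration not given here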
[17] = E. coli acrAB mutant growth effects, primary screen, E. coli filamentation inducers, strain DRC39, OD650, 24 h (AID 1178); conditions: higher = more signal, called active from +8 up or from −8 down;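 also: growth measured as culture turbidity by optical density at 650 nm; test concentration not given here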
[18] = E. coli acrAB mutant growth effects, primary screen, E. coli filamentation inducers, strain DRC39, OD650, 48 h (AID 1179);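 also: screen aims at cell division blockers that make cells filament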; conditions: E. coli DRC39 delta-acrAB growth, higher = more signal, called active from +8 up or from −8 down
[19] = RPMI8226 myeloma cell viability, profiling panel, resazurin fluorescence, basal, 24 h, PK04 Diversity Set (AID 1180); conditions: higher = more signal;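 also: RPMI8826 multiple myeloma cell line at 5000 cells per well; test concentration not given here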
[20] = biological target: E3 ubiquitin-protein ligase XIAP (Homo sapiens) (UniProt P98170); test: XIAP binders, primary screen, biophysical, small-molecule microarray, fluorescence 635 nm (AID 1181); conditions: small-molecule microarray binding, higher = more signal;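 also: score merges 667 nm emission and signal to noise over triplicate slides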
E3 ubiquitin-protein ligase XIAP (Homo sapiens), sequence (P98170 whole entry, looked up): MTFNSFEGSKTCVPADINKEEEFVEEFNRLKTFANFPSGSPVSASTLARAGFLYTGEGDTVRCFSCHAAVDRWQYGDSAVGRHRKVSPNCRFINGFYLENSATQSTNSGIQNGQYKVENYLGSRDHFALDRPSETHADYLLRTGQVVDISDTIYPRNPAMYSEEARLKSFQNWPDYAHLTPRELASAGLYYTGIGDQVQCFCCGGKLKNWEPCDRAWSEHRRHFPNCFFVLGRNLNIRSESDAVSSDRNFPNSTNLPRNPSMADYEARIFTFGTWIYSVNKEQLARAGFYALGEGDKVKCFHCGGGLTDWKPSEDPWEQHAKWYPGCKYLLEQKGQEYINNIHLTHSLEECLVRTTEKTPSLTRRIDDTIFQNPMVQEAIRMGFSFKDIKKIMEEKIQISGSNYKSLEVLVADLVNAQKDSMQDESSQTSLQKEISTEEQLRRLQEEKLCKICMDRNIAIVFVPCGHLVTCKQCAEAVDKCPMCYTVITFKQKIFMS

Row | SMILES | z-score [1] | z-score [2] | z-score [3] | z-score [4] | z-score [5] | z-score [6] | z-score [7] | z-score [8] | z-score [9] | z-score [10] | z-score [11] | z-score [12] | z-score [13] | composite z-score [14] | z-score [15] | z-score [16] | z-score [17] | z-score [18] | z-score [19] | composite z-score [20]
1 | O=P(NCC1(CC2(c3ccccc3)CO2)CC1)(c1ccccc1)c1ccccc1 (stereo not given) | -1.08 | -0.933 | 0.676 | 0.116 | 0.0906 | -0.187 | 0.48 (inactive) | 0.125 | -0.792 | 0.316 (inactive) | -0.293 | 1.19 (inactive) | -0.242 (inactive) | -0.402 (inactive) | 0.191 (inactive) | 2.7 (inactive) | -0.191 (inactive) | -0.0173 (inactive) | 0.0301 | -0.102
2 | CC(c1ccccc1)C(O)C1C=CC2C(=O)N(c3ccccc3)C(=O)C2N1Nc1ccccc1F (stereo not given) | -0.221 | -0.146 | -0.77 | 0.214 | -0.975 | -1.13 | -0.994 (inactive) | 0.387 | -0.289 | 0.959 (inactive) | 0.677 | -0.817 (inactive) | 0.0907 (inactive) | 0.549 (inactive) | 0.533 (inactive) | -1.12 (inactive) | 0.0976 (inactive) | 0.669 (inactive) | 1.21 | 0.0859
3 | C=CCC(OC(C)=O)[C@@H]1[C@@H](N(Cc2cc3ccccc3o2)C(=O)c2cccc3ccccc23)c2cc(OCCCO)ccc2N1C(=O)Cc1ccc(OC)cc1 (stereo not given in full) | 0.323 | 1.28 | 0.222 | 0.381 | -1.05 | 2.46 | -0.0309 (inactive) | 0.181 | 0.177 | -1.38 (inactive) | -1.29 | -0.149 (inactive) | -1.17 (inactive) | 0.507 (inactive) | -0.334 (inactive) | 0.196 (inactive) | -0.386 (inactive) | -0.725 (inactive) | -1.17 | 0.211
4 | COC(=O)[C@@]1(Cc2ccc(OC)cc2)[C@H]2c3cc(C(=O)N(C)C)n(Cc4ccc(OC)c(OC)c4)c3C[C@H]2CN1C(=O)c1ccccc1 | -1.72 | -0.204 | -1.18 | -1.32 | -2.07 | 0.297 | -1.29 (inactive) | -0.605 | -1.11 | -1.35 (inactive) | -0.962 | 2.46 (inactive) | -1.67 (inactive) | 0.697 (inactive) | 0.964 (inactive) | 2.19 (inactive) | -0.558 (inactive) | 0.0309 (inactive) | -2.28 | 0.124
5 | O=C(CS)NCCCCCCNC(=O)[C@H]1C[C@H]2C(=O)N3CCC[C@H]3C(=O)N2[C@H]1c1ccc(O)cc1 | -0.683 | 0.646 | 0.0725 | -0.213 | 1.07 | -1.12 | -0.0423 (inactive) | -0.0782 | -0.419 | 0.985 (inactive) | 0.301 | 0.152 (inactive) | -0.868 (inactive) | -0.504 (inactive) | 0.0499 (inactive) | -0.458 (inactive) | -0.144 (inactive) | -0.516 (inactive) | -0.563 | 0.115
6 | COc1ccc([Si](C)(C)[C@@H]2[C@@H](CC(=O)N3Cc4ccccc4C[C@H]3CO)O[C@]3(C(=O)N(Cc4cccc(N5C(=O)COc6ccccc65)c4)c4ccccc43)[C@H]2C)cc1 | 0.196 | 1.34 | 0.553 | -0.296 | -1.47 | 0.411 | 1.52 (inactive) | -1.17 | -0.974 | -0.751 (inactive) | 0.645 | -1.17 (inactive) | -1.84 (inactive) | -1.32 (inactive) | 1.92 (inactive) | 1.39 (inactive) | 1.53 (inactive) | 1.53 (inactive) | -0.748 | 0.188
7 | CCN(CC)c1ccc(N2CC=CC34O[C@@H]5/C=C\CCC(C)OC(=O)C5[C@H]3C(=O)N(CCCCCCO)[C@@H]4C2=O)cc1 (stereo not given in full) | 1.21 | -1.09 | 0.674 | 1.57 | 0.153 | 1.25 | -1.02 (inactive) | 0.0282 | 0.846 | 0.606 (inactive) | -0.105 | -0.0746 (inactive) | 0.384 (inactive) | -0.788 (inactive) | -0.497 (inactive) | 0.251 (inactive) | 1.37 (inactive) | 1.59 (inactive) | 1.56 | -0.0545
8 | OCCCc1cc[n+](Cc2cccc(OC(F)(F)F)c2)cc1 | -0.0193 | 0.997 | -1.18 | 0.277 | -1.86 | 1.14 | -0.487 (inactive) | -0.0293 | -0.978 | 0.484 (inactive) | 0.887 | -1.08 (inactive) | 0.499 (inactive) | -3.59 (inactive) | 0.0898 (inactive) | 0.616 (inactive) | 0.453 (inactive) | 0.159 (inactive) | -0.326 | 0.337
9 | CN1C(=O)C2C=CC(C(O)c3ccc(Br)cc3)N(Nc3ccccc3)C2C1=O (stereo not given) | 0.622 | -0.384 | 1.17 | -0.0257 | -0.119 | -3.16 | -1 (inactive) | 0.0774 | -0.425 | -0.443 (inactive) | 0.0752 | -0.348 (inactive) | -0.26 (inactive) | -0.125 (inactive) | 0.434 (inactive) | 0.732 (inactive) | -0.398 (inactive) | -0.413 (inactive) | 0.296 | -0.0773
